Records with an inconclusive call do not appear. Activity calls are given as the source filed them. Calls come from the whole dose curve; as a rule, active = well fitted curve in the direction sought with a large enough effect; inconclusive = small, poorly fitted or top-dose-only effect, or another doubt; inactive = no such curve, though single readings can be large; an effect the other way counts as inactive or inconclusive.
Assays:
UISO = assay: qHTS assay to identify novel small-molecules to repurpose for Merkel cell carcinoma treatment (AID 1296009); conditions: MCC and control cell lines, CellTiter-Glo viability, 72 h; series mostly up to 46 µM; note: nearly all actives have a fitted effect of over 60% in size
Method in brief: (§1)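 After compound transfer in DMSO, plates were kept 72 hr at 37 degree celsius. Luminescent ATP signal from CellTiter-Glo served as viability measure, normalized against DMSO and no-cell controls.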

WaGa = assay: as above; conditions: MCC and control cell lines, CellTiter-Glo viability, 72 h; series mostly up to 46 µM
Method in brief: as §1

C33A = assay: Primary qHTS to identify gynecologic anti-cancer compounds using libraries of approved drugs and bioactive compounds (AID 1345084); conditions: Gynecologic cancer cell panel viability, ATPlite luminescence, 48 h; series mostly up to 57.5 µM; note: nearly all actives have a fitted effect of over 55% in size
Method in brief: (§2)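 Cells, 1,000 per well, were allowed to settle for 16 h at 37 C before compound addition. Five concentrations were tested for 48 h, and viability was read by ATPlite luminescence after 15 min at room temperature.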

CAOV3 = assay: as above; conditions: Gynecologic cancer cell panel viability, ATPlite luminescence, 48 h; series mostly up to 57.5 µM
Method in brief: as §2

CASKI = assay: as above; conditions: Gynecologic cancer cell panel viability, ATPlite luminescence, 48 h; series mostly up to 57.5 µM
Method in brief: as §2

Es-2 = assay: as above; conditions: Gynecologic cancer cell panel viability, ATPlite luminescence, 48 h; series mostly up to 57.5 µM
Method in brief: as §2

HeLa = assay: as above; conditions: Gynecologic cancer cell panel viability, ATPlite luminescence, 48 h; series mostly up to 57.5 µM
Method in brief: as §2

Hek293T = assay: as above; conditions: Gynecologic cancer cell panel viability, ATPlite luminescence, 48 h, control line for the selectivity index; series mostly up to 57.5 µM
Method in brief: as §2

JEG-3 = assay: as above; conditions: Gynecologic cancer cell panel viability, ATPlite luminescence, 48 h; series mostly up to 57.5 µM
Method in brief: as §2

PA-1 = assay: as above; conditions: Gynecologic cancer cell panel viability, ATPlite luminescence, 48 h; series mostly up to 57.5 µM
Method in brief: as §2

SKOV3 = assay: as above; conditions: Gynecologic cancer cell panel viability, ATPlite luminescence, 48 h; series mostly up to 57.5 µM
Method in brief: as §2

Tov-21-G = assay: as above; conditions: Gynecologic cancer cell panel viability, ATPlite luminescence, 48 h; series mostly up to 57.5 µM
Method in brief: as §2

Tov112D = assay: as above; conditions: Gynecologic cancer cell panel viability, ATPlite luminescence, 48 h; series mostly up to 57.5 µM
Method in brief: as §2

[1] = Drug repurposing screens with cells derived from glioblastoma tumor samples (AID 1345199); conditions: GBM patient neurospheres viability, ATP luminescence, 48 h; for Potency: tumour line A; for all read-outs here: nearly all actives have a fitted effect of over 40% in size
Method in brief: (§3)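 Four patient lines of CD133+ GBM neurospheres were screened at several concentrations; hits were retested in those lines plus three slower-growing GBM lines, using 48-hour treatment and ATP-based viability.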

astro = assay: as above; conditions: viability, ATP luminescence, 48 h; series mostly up to 45.9 µM
Method in brief: as §3

OV90 = assay: Primary qHTS to identify gynecologic anti-cancer compounds using libraries of approved drugs and bioactive compounds (AID 1345084); conditions: Gynecologic cancer cell panel viability, ATPlite luminescence, 48 h; series mostly up to 57.5 µM; note: nearly all actives have a fitted effect of over 55% in size
Method in brief: as §2

[2] = at 45.9 µM (top of the series), tumour line B
[3] = at 46.1 µM (top of the series), tumour line C
% is set by controls: 0 for no effect and ±100 for the full control effect; potency is the fitted concentration of half-maximal effect.

OC(CCCN1CCCCC1)(c1ccccc1)c1ccccc1
inactive: Potency (UISO) | Potency (WaGa) | Potency (C33A) | Potency (CAOV3) | Potency (CASKI) | Potency (Es-2) | Potency (HeLa) | Potency (Hek293T) | Potency (JEG-3) | Potency (PA-1) | Potency (SKOV3) | Potency (Tov-21-G) | Potency (Tov112D) | activity, negative = cell killing [1, 2] 9.15% | activity, negative = cell killing ([1]; at 45.9 µM (top of the series), tumour line D) -27.2% | activity, negative = cell killing [1, 3] -3.12% | Potency (astro)
active: Potency [1] 11.2 µM

CC(C)=CCC/C(C)=C/CC/C(C)=C/C(=O)OCC(=O)[C@@]1(O)CC[C@H]2[C@@H]3CCC4=CC(=O)C=C[C@]4(C)[C@H]3[C@@H](O)C[C@@]21C
inactive: Potency (UISO) | Potency (WaGa) | Potency (C33A) | Potency (CAOV3) | Potency (CASKI) | Potency (HeLa) | Potency (JEG-3) | Potency (OV90) | Potency (Tov-21-G)
active: Potency (Hek293T) 35.5 µM

C=CCOc1cc(Cl)ccc1C(=O)NCCN(CC)CC
inactive: Potency (UISO) | Potency (WaGa) | Potency (C33A) | Potency (CAOV3) | Potency (CASKI) | Potency (Es-2) | Potency (HeLa) | Potency (Hek293T) | Potency (JEG-3) | Potency (PA-1) | Potency (SKOV3) | Potency (Tov-21-G) | Potency (Tov112D) | activity, negative = cell killing [1, 2] -22.9% | activity, negative = cell killing [1, 3] 2.19% | Potency (astro)
active: Potency [1] 10 µM

COc1ccc(OC(=O)N(CC(=O)O)Cc2ccc(OCCc3nc(-c4ccccc4)oc3C)cc2)cc1
inactive: Potency (UISO) | Potency (WaGa) | Potency (C33A) | Potency (CASKI) | Potency (Es-2) | Potency (HeLa) | Potency (Hek293T) | Potency (JEG-3) | Potency (OV90) | Potency (PA-1) | Potency (SKOV3) | Potency (Tov-21-G) | Potency (Tov112D)

O=[N+]([O-])c1ccc(O)c2ncccc12
active: Potency (UISO) 7.5 µM | Potency (WaGa) 7.5 µM | Potency (C33A) 15.8 µM | Potency (Tov112D) 28.2 µM | Potency (astro) 3.55 µM
inactive: Potency (HeLa) | Potency (JEG-3)

O=c1[nH]c(=O)n([C@H]2O[C@H](CO)[C@@H](O)[C@@H]2O)cc1/C=C\Br
inactive: Potency (UISO) | Potency (WaGa) | Potency (C33A) | Potency (CASKI) | Potency (Es-2) | Potency (HeLa) | Potency (Hek293T) | Potency (JEG-3) | Potency (OV90) | Potency (PA-1) | Potency (Tov-21-G) | Potency (Tov112D)

CC(C)Cc1ccc(C(C)C(=O)OCc2ccccn2)cc1 (configuration not stated)
inactive: Potency (UISO) | Potency (WaGa) | Potency (C33A) | Potency (CASKI) | Potency (Es-2) | Potency (HeLa) | Potency (Hek293T) | Potency (JEG-3) | Potency (OV90) | Potency (PA-1) | Potency (SKOV3) | Potency (Tov-21-G) | Potency (Tov112D)

CN1Cc2cc(C(=O)N3CCC(C4CCNCC4)CC3)ccc2NC(CC(=O)O)C1=O (configuration not stated)
inactive: Potency (UISO) | Potency (WaGa) | Potency (C33A) | Potency (CASKI) | Potency (Es-2) | Potency (HeLa) | Potency (Hek293T) | Potency (JEG-3) | Potency (OV90) | Potency (PA-1) | Potency (Tov-21-G) | Potency (Tov112D)

O=C(Nc1ccc(Cl)cc1)Nc1ccc(Cl)c(C(F)(F)F)c1
inactive: Potency (JEG-3)
active: Potency (UISO) 10.6 µM | Potency (WaGa) 26.6 µM | Potency (C33A) 17.8 µM | Potency (Es-2) 28.2 µM | Potency (HeLa) 14.1 µM | Potency (Hek293T) 14.1 µM | Potency (OV90) 25.1 µM | Potency (Tov112D) 31.6 µM | Potency (astro) 10 µM
